# According to ChEMBL document CHEMBL3988442, “University of Dundee, Small-Polar-MMV Screening Library” (2021):
# Screen size: about 69,000 compounds; about 1,000 (1.4%) showed an effect of 50% or more. What follows is part of a selection rich in strong results, with near analogues and random picks from the rest.
# Tested on: Leishmania donovani
# Test: Leishmania intramacrophage assay
# Type: functional, organism-based
# Design: scale not given: in the data most compounds retested in dose-response had high values
compound,measurement,setting,value
CCOCC(O)CN1CCN(C(=O)c2ccc(C)nc2)CC1 (stereo unspecified),Percent Effect,30 µM,29.83%
COc1ccc(Br)cc1CCC(=O)N1CCCC(O)C1 (stereo unspecified),Percent Effect,"30.3 µM, […]",6.225%
N#Cc1cccc(OCCN2CCCC(c3noc(C4CC4)n3)C2)c1 (stereo unspecified),Percent Effect,"30.3 µM, […]",32.43%
COCC1CN(S(=O)(=O)c2cccs2)Cc2ncnn2C1 (stereo unspecified),Percent Effect,"30.3 µM, […]",38.74%
Cc1ccccc1C(=O)Nc1cnn(CCN2CCOCC2)c1,Percent Effect,30 µM,17.38%
CC(C)CS(=O)(=O)Nc1ccc2c(c1)OCC(C)(C)C(=O)N2C,Percent Effect,"30.3 µM, […]",-17.18%
CSc1ccc(CNC(=O)C2CC(=O)N(C(C)(C)C)C2)cc1 (stereo unspecified),Percent Effect,"30.3 µM, […]",55.18%
CCN1CC(C(=O)NCc2cccc(SC)c2)CC1=O (stereo unspecified),Percent Effect,"30.3 µM, […]",-29.4%
CN(C)S(=O)(=O)c1ccc(CNC(=O)C2CC(=O)N(C(C)(C)C)C2)cc1 (stereo unspecified),Percent Effect,"30.3 µM, […]",21.08%
O=c1[nH]c(-c2ccc(F)cc2)nc2c1CCNC2,Percent Effect,"30.3 µM, […]",23.84%
O=c1[nH]c(-c2ccc(F)c(F)c2)nc2c1CCNC2,Percent Effect,"30.3 µM, […]",51.76%
O=c1[nH]c(-c2ccc(Cl)cc2)nc2c1CCNC2,Percent Effect,"30.3 µM, […]",20.84%
Cc1nc(CN2C[C@@H]3CCCO[C@@H]3[C@H](NC(=O)CC3CC3)C2)cs1.O=C(O)C(F)(F)F,Percent Effect,"30.3 µM, […]",13.13%
CC(=O)NCC(=O)N1CCC2(COCc3c(C)nc(N(C)C)nc32)C1 (stereo unspecified),Percent Effect,"30.3 µM, […]",0.3657%
Cc1ccoc1C(=O)N1CC[C@H]2C[C@H](c3nnc(C4CC4)o3)O[C@@H]2C1,Percent Effect,"30.3 µM, […]",7.701%
Cc1cc(C(=O)Cn2cnnc2[S+](C)[O-])cc(C)c1F (stereo unspecified),Percent Effect,"30.3 µM, […]",9.03%
CCCc1nn(C2CCN(C(C)C)C2=O)c(=O)o1 (stereo unspecified),Percent Effect,"30.3 µM, […]",51.41%
CCCc1nn(C2CCN(C3CC3)C2=O)c(=O)o1 (stereo unspecified),Percent Effect,"30.3 µM, […]",-13.56%
CCCc1nn(C2CCCN(C(C)C)C2=O)c(=O)o1 (stereo unspecified),Percent Effect,"30.3 µM, […]",-18.62%
CN1C(=O)C2(CCN(C(=O)c3ccccc3)CC2)c2cc(F)ccc21.Cl,Percent Effect,"30.3 µM, […]",50.2%
CC(=O)N1CCC2(CC1)C(=O)N(C)c1ccc(F)cc12,Percent Effect,"30.3 µM, […]",29.57%
CC(Oc1ccc(F)c(F)c1)C(=O)N(CC(N)=O)C1CCCC1 (stereo unspecified),Percent Effect,"30.3 µM, […]",-10.08%
CCc1nccn1C1CCCN(C(=O)c2cc3nc(C)ccc3o2)C1 (stereo unspecified),Percent Effect,"30 µM, 30.03 µM",3.953%
Cc1nn(C)c2c(NCc3ccccn3)ncnc12,Percent Effect,"30.3 µM, […]",50.68%
Cc1nn(C)c2cn(C(C)C(=O)NCc3cccnc3)nc12 (stereo unspecified),Percent Effect,"30 µM, 30.03 µM",8.191%
Cc1nc(NCc2ccccn2)c2c(n1)c(C)nn2C,Percent Effect,"30.3 µM, […]",42.28%
Cc1nn(C)c2cn(C(C)C(=O)NCc3ccc(F)cc3)nc12 (stereo unspecified),Percent Effect,"30.3 µM, […]",25.73%
Cc1nn(C)c2cn(C(C)C(=O)NCc3ccccn3)nc12 (stereo unspecified),Percent Effect,"30.3 µM, […]",50.14%
COc1ccccc1CNC(=O)C(C)N1CC(n2cc(C)cn2)C1 (stereo unspecified),Percent Effect,"30.3 µM, […]",25.52%
CCn1nccc1CNC(=O)C(C)n1cc2c(n1)c(C)nn2C (stereo unspecified),Percent Effect,"30 µM, 30.03 µM",-8.273%
Cc1nn(C)c2cn(C(C)C(=O)NCc3cccc(F)c3)nc12 (stereo unspecified),Percent Effect,"30.3 µM, […]",-38.24%
CCc1nc(NCc2ccccn2)c2c(n1)c(C)nn2C,Percent Effect,"30.3 µM, […]",-38.07%
COc1ccccc1CNC(=O)C(C)n1cc2c(n1)c(C)nn2C (stereo unspecified),Percent Effect,"30.3 µM, […]",52.43%
Cc1nn(C)c2cn(C(C)C(=O)NCc3ccncc3)nc12 (stereo unspecified),Percent Effect,"30.3 µM, […]",59.59%
COc1ccccc1CNC(=O)Cn1ncc2c1c(C)nn2C,Percent Effect,"30 µM, 30.03 µM",13.53%
Cc1nc(NCc2ccc(F)cc2)cc(C(=O)N2CCOCC2)n1,Percent Effect,"30.3 µM, […]",32.39%
Cc1ccc(CN2CCCC3(CCCCN3S(C)(=O)=O)C2)s1.O=C(O)C(F)(F)F (stereo unspecified),Percent Effect,"30.3 µM, […]",8.751%
Cn1cnnc1C1CCCN(C(=O)NCCCn2cccn2)C1 (stereo unspecified),Percent Effect,30 µM,24.48%
Cn1cnnc1SCc1cc2c(cc1Br)OCO2,Percent Effect,"30.3 µM, […]",-1.981%
CN(C(=O)c1cccc(OCC(F)F)n1)c1ccc2c(c1)CCO2,Percent Effect,"30.3 µM, […]",24.43%
O=C(C1SCCc2sccc21)N1CCN(CCO)CC1 (stereo unspecified),Percent Effect,"30 µM, 30.03 µM",-7.988%
Cc1cc(N(C)C)nc(C2(C)CCCN2C(=O)c2ccn(C)n2)n1 (stereo unspecified),Percent Effect,"30.3 µM, […]",1.341%
COc1ccc(OCCN(C)S(=O)(=O)N2CCOCC2)cc1,Percent Effect,"30.3 µM, […]",11%
CC(C)NC(=O)c1ccc2nnc(C3CN(C)CCN3C)n2c1.O=C(O)C(F)(F)F.O=C(O)C(F)(F)F (stereo unspecified),Percent Effect,"30.3 µM, […]",-3.873%
COc1c(CNCc2ccc(Cn3ccnc3)cc2)c(C)nn1C,Percent Effect,30 µM,38.9%
COc1c(CNCc2cccc(Cn3cccn3)c2)c(C)nn1C,Percent Effect,30 µM,41.23%
COc1c(CNCc2cccc(CN(C)C)c2)c(C)nn1C.Cl,Percent Effect,"30 µM, 30.03 µM",41.69%
COc1c(CNCc2cccc(Cn3ccnc3C)c2)c(C)nn1C.Cl,Percent Effect,30 µM,52.6%
COc1c(CNCc2ccc(C(=O)N(C)C)cc2)c(C)nn1C.Cl,Percent Effect,"30 µM, 30.03 µM",56.22%
COc1c(CNCc2cccc(C(=O)N(C)C)c2)c(C)nn1C,Percent Effect,30 µM,37.17%
COc1c(CNCc2ccccc2Cn2ccnc2)c(C)nn1C,Percent Effect,30 µM,42.31%
